PubChem BioAssay (NCATS)
Results filed as inconclusive are left out. The source made the active and inactive calls. Calls come from the whole dose curve; as a rule, active = well fitted curve in the direction sought with a large enough effect; inconclusive = small, poorly fitted or top-dose-only effect, or another doubt; inactive = no such curve, though single readings can be large; an effect the other way counts as inactive or inconclusive.

Legend:
[1] = BET inhibitor-based combinations targeting novel dependencies in MECOM-rearranged (r) AML: SET-2 cell line (AID 2202231); conditions: SET-2 AML cells viability, CellTiter-Glo luminescence, 48 h; viability: stronger effect = lower value, concentration not given here; note: nearly all actives have a fitted effect of over 35% in size;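 for viability: plate controls were DMSO treated cells for no effect and wells without cells for full effect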
Procedure, shortened: (§1)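 500 cells/well; 11-pt dose curve; 48 h, standard incubator; CellTiter-Glo luminescence after 15 min RT; DMSO/empty-well normalization; AUC plus Z-AUC (mean-centered within each line).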

[2] = BET inhibitor-based combinations targeting novel dependencies in MECOM-rearranged (r) AML: OCI-AML3 cell line (AID 2202232); conditions: Potency: OCI-AML3 viability; note: nearly all actives have a fitted effect of over 35% in size;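 for viability (% of control): series mostly up to about 46 µM; plate controls were DMSO vehicle wells for no effect and wells without cells for full effect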
Procedure, shortened: as §1

[3] = BET inhibitor-based combinations targeting novel dependencies in MECOM-rearranged (r) AML: MV-4-11 cell line (AID 2202233); note: nearly all actives have a fitted effect of over 45% in size;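 for viability, % of control: plate controls were DMSO for no effect and blank wells for full effect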
Procedure, shortened: (§2)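 Cells were plated at 500 per well and exposed to each drug across an 11-point dose range for 48 hr at standard incubator conditions. Viability was read by CellTiter-Glo luminescence, and activity was expressed as AUC and per-cell-line Z-transformed AUC.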

[4] = BET inhibitor-based combinations targeting novel dependencies in MECOM-rearranged (r) AML: UCSD-AML1 cell line (AID 2202235); note: nearly all actives have a fitted effect of over 40% in size;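 for viability (% of control): series mostly up to about 46 µM; plate controls were DMSO vehicle wells for no effect and blank wells for full effect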
Procedure, shortened: as §2

[5] = BET inhibitor-based combinations targeting novel dependencies in MECOM-rearranged (r) AML: AML-191 cell line (AID 2202236; note: nearly all actives have a fitted effect of over 35% in size;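 for viability (% of control): plate controls were vehicle wells for no effect and wells without cells for full effect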)
Procedure, shortened: as §1

[6] = BET inhibitor-based combinations targeting novel dependencies in MECOM-rearranged (r) AML: AML-194 cell line (AID 2202237; note: nearly all actives have a fitted effect of over 40% in size;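 for viability (% of control): plate controls were vehicle wells for no effect and wells without cells for full effect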)
Procedure, shortened: as §1

[7] = BET inhibitor-based combinations targeting novel dependencies in MECOM-rearranged (r) AML: HNT-34 cell line (AID 2202234); note: nearly all actives have a fitted effect of over 35% in size;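 for viability (% of control): plate controls were vehicle wells for no effect and cell-free wells for full effect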
Procedure, shortened: as §2
Potency is the fitted concentration of half-maximal effect.

Cc1cc(-n2c(=O)ccc3cnc4[nH]ccc4c32)ccc1F
inactive: viability [1] 115% | Potency [2]
active: Potency [3] 16600 nM | Potency [4] 18600 nM | Potency [5] 20900 nM

CN1CCN(C(=O)[C@H]2[C@@H](C(=O)O)[C@H]3CC[C@@H]2O3)CC1
inactive: viability [1] 113% | viability (% of control) [2] 112% [at 8.46 µM] | viability, % of control [3] 111% [at 8.46 µM] | viability (% of control) [4] 104% [at 8.46 µM] | viability (% of control) [5] 93.9% [at 8.46 µM]

COc1ccc(S(=O)(=O)N(C(C)=O)c2ccccc2/C=C/c2cc[n+]([O-])cc2)cc1
active: Potency [1] 2630 nM | Potency [2] 1180 nM | Potency [3] 1180 nM | Potency [4] 1320 nM | Potency [5] 1180 nM | Potency [6] 833 nM

Nc1cc(C(F)(F)F)c(-c2nc(N3CCOCC3)nc(N3CCOCC3)n2)cn1
active: Potency [1] 9340 nM | Potency [2] 3720 nM | Potency [3] 3720 nM | Potency [4] 934 nM | Potency [5] 2630 nM | Potency [6] 2350 nM

Cn1cc(/C=C/C(=O)c2cccc(F)c2)cc1/C=C/C(=O)NO
active: Potency [1] 1480 nM | Potency [2] 3320 nM | Potency [3] 4680 nM | Potency [4] 4170 nM | Potency [6] 11800 nM

Cc1ccc(NC(=O)c2ccc3c(c2)OCCO3)cc1NC(=O)c1ccc2nc(OCCN3CCCC3)ccc2c1
active: Potency [1] 144 nM | Potency [2] 257 nM | Potency [3] 91 nM | Potency [4] 129 nM | Potency [5] 162 nM | Potency [6] 204 nM

CO[C@H]1C(=O)[C@]2(C)[C@@H](OC)C[C@H]3OC[C@@]3(OC(C)=O)[C@H]2[C@H](OC(=O)c2ccccc2)[C@]2(O)C[C@H](OC(=O)[C@H](O)[C@@H](NC(=O)OC(C)(C)C)c3ccccc3)C(C)=C1C2(C)C
active: Potency [1] 3.7 nM | Potency [2] 2.6 nM | Potency [3] 2.3 nM | Potency [4] 2.3 nM | Potency [5] 3.7 nM | Potency [6] 4.2 nM

N#Cc1cccnc1N1CCN(C(=O)c2cccc(Cc3n[nH]c(=O)c4ccccc34)c2)CC1
active: Potency [1] 296 nM | Potency [2] 166 nM | Potency [3] 59 nM | Potency [6] 132 nM

CNC(=O)c1c(C)oc2cc(Oc3ncnc4cc(OC)c(OC)cc34)ccc12
inactive: viability [1] 116% | Potency [2] | Potency [7] | Potency [4] | Potency [5] | Potency [6]

CS[C@H]1SC[C@@H]2C(=O)N(C)[C@H](C(C)C)C(=O)OC[C@H](NC(=O)c3cnc4ccccc4n3)C(=O)N[C@H](C)C(=O)N(C)[C@H]1C(=O)N(C)[C@H](C(C)C)C(=O)OC[C@H](NC(=O)c1cnc3ccccc3n1)C(=O)N[C@H](C)C(=O)N2C
active: Potency [1] 14.8 nM | Potency [2] 4.7 nM | Potency [7] 6.6 nM | Potency [4] 5.3 nM | Potency [5] 13.2 nM | Potency [6] 13.2 nM

CC(=O)O/N=C1\C(=O)N(Cc2cc(Cl)ccc2Cl)c2ccc(Cl)cc21
active: Potency [1] 9340 nM | Potency [2] 13200 nM | Potency [7] 2950 nM | Potency [4] 8330 nM | Potency [5] 2350 nM | Potency [6] 2630 nM

O=C(O)c1cccnc1
inactive: viability [1] 118% | Potency [2] | Potency [3] | Potency [5] | Potency [6]

COc1cc(C)[nH]c(=O)c1CN1CCc2c(Cl)cc([C@H](OC)C3COC3)c(Cl)c2C1=O
inactive: viability [1] 112% | Potency [2] | Potency [7] | Potency [4] | Potency [5] | Potency [6]

COc1ccc(CNC(=O)c2cc(-c3cncc(Cl)c3)cnc2-c2ccccn2)nc1OC
inactive: viability [1] 109% | Potency [2] | Potency [7] | Potency [4] | Potency [5] | Potency [6]

O=C1CC(c2c[nH]c3ccc(F)cc23)C(=O)N1 (stereo not drawn)
inactive: viability [1] 111% | Potency [2] | Potency [7] | Potency [4] | Potency [5] | Potency [6]

CCC(=C/[C@H](C)C/C=C/C(C)=C/[C@@H](C)C(=O)[C@@H](C)[C@H](O)[C@@H](C)C/C(C)=C/C(=O)O)/C=C/[C@@H]1OC(=O)C=C[C@@H]1C
active: Potency [1] 7.4 nM | Potency [2] 4.2 nM | Potency [7] 3.7 nM | Potency [4] 3.3 nM | Potency [5] 3 nM | Potency [6] 1.9 nM

CN(C)C[C@@H]1CCn2cc(c3ccccc32)C2=C(C(=O)NC2=O)c2cn(c3ccccc23)CCO1
active: Potency [1] 8330 nM | Potency [2] 20900 nM | Potency [3] 417 nM | Potency [6] 5900 nM

O=C(O)CNC(=O)c1ncc(-c2cccc(Cl)c2)cc1O
active: Potency [2] 6610 nM
inactive: viability [1] 110% | Potency [3] | Potency [6]
